Bioassay records: PubChem, several laboratories
RAD54 branch = inhibitors of human RAD54 branch migration | inhibition, % at 10.4 µM | 0.14% of 360,000 active | AID 602329 | RAD54 Holliday junction branch migration, FAM/BHQ fluorescence;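 active = mean normalized replicate activity at least 40 and at least half of replicates scoring 40 or more; inconclusive = only one of the two criteria met; inactive = mean below 40 and under half of replicates reaching 40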;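 also: 0% = median of neutral control wells and 100% = median of positive control wells; inhibitors cause a drop in the FAM fluorescence signal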
Target sequence (Q92698 whole entry, looked up): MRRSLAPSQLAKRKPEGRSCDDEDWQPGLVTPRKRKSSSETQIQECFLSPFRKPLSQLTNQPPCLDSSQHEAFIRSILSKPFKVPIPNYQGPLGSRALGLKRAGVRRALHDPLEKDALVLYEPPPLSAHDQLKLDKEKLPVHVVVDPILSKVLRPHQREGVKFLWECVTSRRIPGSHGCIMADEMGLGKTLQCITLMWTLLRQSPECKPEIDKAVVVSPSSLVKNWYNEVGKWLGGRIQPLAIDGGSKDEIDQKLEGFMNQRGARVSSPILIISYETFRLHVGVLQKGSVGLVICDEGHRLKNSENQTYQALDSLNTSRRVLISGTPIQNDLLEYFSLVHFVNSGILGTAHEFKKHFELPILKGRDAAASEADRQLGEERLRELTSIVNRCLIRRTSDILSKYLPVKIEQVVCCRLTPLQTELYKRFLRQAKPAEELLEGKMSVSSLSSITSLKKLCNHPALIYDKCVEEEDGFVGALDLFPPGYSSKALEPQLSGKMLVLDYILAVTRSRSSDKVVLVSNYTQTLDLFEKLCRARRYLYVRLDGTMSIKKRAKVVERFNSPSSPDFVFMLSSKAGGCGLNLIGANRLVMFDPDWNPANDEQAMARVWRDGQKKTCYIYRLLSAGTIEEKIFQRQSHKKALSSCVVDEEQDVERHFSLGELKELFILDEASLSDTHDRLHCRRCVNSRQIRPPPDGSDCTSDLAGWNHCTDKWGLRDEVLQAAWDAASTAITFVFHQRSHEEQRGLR
NRP1-CendR mod = alters CendR peptide binding to human NRP-1; FAM-RPARPAR peptide binding to NRP-1, fluorescence polarization; inhibition, % at 25 µM; 0.85% of 360,000 active;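 active = inhibition or corrected inhibition above about 18%, plus a signal ratio from 0.5 to 1.5, limit read from the data, passing the limit was not always enough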
miR122 inh = blocks miR-122 activity in Huh7 sensor cells; AID 602342; activation (reporter increase), % at 12.5 µM; Huh7 miR-122 Renilla luciferase sensor, 48 h; neutral wells = 0, positive control = 100; 0.3% of 340,000 active;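 active = mean replicate activation score at least 90 and every replicate individually at or above 90; inconclusive = only one of the two criteria met; inactive = neither criterion met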;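 also: higher luciferase means less miR-122 activity so hits act as miR-122 inhibitors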
DNA FID counter = displaces DNA intercalator in HCV helicase counter-screen; DNA fluorescent intercalator displacement, fluorescence; inhibition, % at 7.9 µM; 0.17% of 290,000 active; AID 1845; in the data active = inhibition above about 37%;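 also: 0% = vehicle and 100% = reference compound; higher means more ethidium bromide displaced from hairpin DNA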
Glyco luc inh = N-linked glycosylation inhibition; D54 ERlucT glycosylation luciferase reporter, 24 h; percent of 100 nM tunicamycin response; reporter increase, % at 12.5 µM; 0.23% of 360,000 active;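 active = mean luciferase reporter signal, scaled so untreated is 0 and the glycosylation-blocking control 100, at or above a set limit in every replicate; inconclusive = mean reaches the limit but not every replicate does; inactive = mean below the limit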;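 also: luciferase carries N-glycosylation sites so blocking glycosylation raises the light; 0% = median of neutral control wells and 100% = median of 100 nM tunicamycin wells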
RAD52 inh = blocks human RAD52 DNA annealing; P43351; recombinant RAD52 DNA annealing, FRET fluorescence; inhibition, % at 18.7 µM; 0.46% of 360,000 active;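 active = every replicate showing at least 50% inhibition; inconclusive = mean inhibition at least 50% but not in every replicate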
DNA binding = binds DNA, flagging false Rad54 inhibitor hits | Acridine orange-DNA displacement, fluorescence polarization, 20 min | shares compounds with RAD54 branch | AID 651673 | 8% of 460 active | AC50, µM (highest dose often 35 µM), inactives show at the highest dose activity change, negative = DNA binding;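 active = signal drop giving an AC50 within twice the top valid tested concentration of each sample, actives reach about 35 µM in these data; inactive = activity opposite to expected, plus the rest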;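 also: polarization loss reports compound binding to salmon sperm DNA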
Starred values were filed as active, the others as inactive; i = inactive; ? = inconclusive; · = not tested or not shown; [ ] = dose if it differs, or a comment. This is a sample that favours compounds with a hit; in the whole collection about 1.5% have one here.

SMILES	RAD54 branch	NRP1-CendR mod	miR122 inh	DNA FID counter	Glyco luc inh	RAD52 inh	DNA binding
O=C1c2cc(CO)cc(O)c2C(=O)c2c(O[C@@H]3OC(CO)[C@@H](O)[C@@H](O)[C@@H]3O)cccc21 (some centres not stated)	?	-5	-5	·	2	-1	·
CCN(CC)CCOc1c(Br)ccc2c1sc1nc3n(c(=O)c12)CCC3	86*	0	-10	16	67*	·	-8%
O=C(CN1CCCC1)Nc1ccc(-c2nc3cc(NC(=O)CN4CCCC4)ccc3o2)cc1	?	3	-6	47*	-9	·	-22%
O=P(OC1CCCCC1)(OC1CCCCC1)C(O)c1ccccc1 (configuration not stated)	3	-5	147*	-35	-1	·	·
C[C@H]1CN([C@@H](C)CO)C(=O)Cc2cc(NC(=O)Cc3ccccc3)ccc2O[C@H]1CN(C)Cc1ccc(C(=O)Nc2ccccc2N)cc1	·	·	·	·	·	3	·
CN1CCCC1CCNc1ccc2c(=O)c3ccccc3oc2c1 (configuration not stated)	92*	-1	·	20	9	44	-13%
COc1ccc(Nc2c3c(nc4ccc(C)cc24)CCC3)cc1	54*	-19	5	-4	1	41	-2%
O=C(NCC[C@@H]1CC[C@@H](NS(=O)(=O)c2cccc(F)c2)[C@H](CO)O1)C1CCCCC1	0	·	·	·	·	1	·
Cc1cccn2c(=O)c3cc(C(=O)NCC4CCCO4)c(=N)n(C4CCCCC4)c3nc12 (configuration not stated)	?	-7	-3	-3	1	-52	-5%
Cc1ccc(-c2cnc3c(c2)C(=O)N([C@H](C)CO)C[C@H](C)[C@H](CN(C)S(C)(=O)=O)O3)cc1	10	·	30[16.7 µM]	·	·	-8	·
Cc1ccc(Nc2nc(N)nc(CN3CCc4ccccc4C3)n2)cc1	0	0	8	9	5	·	·
CCCCN(C)CCNC(=O)c1cc2c(-c3cccc(OC)c3)nn(C)c2s1	72*	8	-3	17	-1	65*	-16%
Cc1ccc(N(Cc2ccco2)C(=O)c2ccc(N3CCCCC3)c([N+](=O)[O-])c2)cc1	4	1	165*	-2	-4	-12	·
COc1ccc(Cl)cc1S(=O)(=O)NCCCn1ccnc1	1	0	54	2	2	0	·
Cn1ncc(Cl)c1C(=O)N1CCN(C23CC4CC(CC(C4)C2)C3)CC1	-1	3	7	-7	2	-9	·
Cc1ccc(-c2nc(CSCC(=O)NCCN3CCN(Cc4ccccc4)CC3)c(C)o2)cc1	3	8	170*	31	-2	·	·
O=C(Nc1cccc(Br)c1)c1cc(S(=O)(=O)N2CCOCC2)cs1	52*	3	·	0	2	-2	5%
CCOc1ccc(/C=C2\SC(=S)N(CCC(=O)N(CCO)c3ccccc3)C2=O)cc1	-11	0	4	-28	-5	3	·
O=C(C[C@H]1C[C@H]2c3cc(NC(=O)C4CCOCC4)ccc3O[C@H]2[C@H](CO)O1)NCCc1ccccc1	-4	·	-5[16.7 µM]	·	·	5	·
COc1cc2[nH]c3c(=O)n(CCN(C(C)C)C(C)C)cnc3c2cc1OC	?	-13	6	7	3	·	7%
CO[C@H]1CN(C)C(=O)c2cc(NC(C)=O)ccc2OC[C@@H](C)N(Cc2ccccc2F)C[C@@H]1C	2	·	-4[16.7 µM]	·	·	-4	·
CCCC(=O)Nc1ccc2c(c1)C(=O)N(C)C[C@H](OC)[C@@H](C)CN(Cc1ccccc1F)[C@@H](C)CO2	-7	·	6[16.7 µM]	·	·	10	·
CN(C)c1cc(NC(=O)CNC(C)(C)C)c2ccccc2n1	76*	3	2	53*	6	28	-11%
CCc1nc(Nc2ccncc2)c2oc3ccccc3c2n1	66*	-1	-16	12	-4	·	-19%
O=C(Nc1cccc([N+](=O)[O-])c1)c1cc(S(=O)(=O)N2CCOCC2)cs1	57*	4	-9	11	-2	-2	-9%
SMILES	RAD54 branch	NRP1-CendR mod	miR122 inh	DNA FID counter	Glyco luc inh	RAD52 inh	DNA binding
COc1ccccc1CNC(=O)c1cccs1	63*	-16	-6	-8	0	·	11%
CCCC#Cc1cnc2c(c1)C(=O)N([C@@H](C)CO)C[C@@H](C)[C@@H](CN(C)Cc1ccc(F)cc1)O2	-4	·	4[16.7 µM]	·	·	0	·
C/C=C/c1ccc2c(c1)O[C@H](CN(C)C(=O)c1cccc(F)c1)[C@H](C)CN([C@H](C)CO)S2(=O)=O	9	·	-11[16.7 µM]	·	·	0	·
NNC(=O)c1oc2nc(-c3cccs3)cc(-c3ccco3)c2c1N	?	-62	-2	-15	51*	-10	-3%
Cc1ccc(-c2nc(N3CCN(C)CC3)c3ccccc3n2)cc1	57*	-14	6	29	5	5	-15%
c1ccc2c(c1)[nH]c1c(N3CCN(C4CCCCC4)CC3)ncnc12	?	10	9	24	2	·	4%
Nc1ccc(-c2nc3c(ccc4ccccc43)[nH]2)cc1	50*	-14	-12	35	8	-14	-5%
CC1CCCCC1NC(=O)C1Cc2ccccc2CN1S(C)(=O)=O (configuration not stated)	?	4	4	-19	2	·	-10%
C=CCOc1ccccc1C(=O)/C=C1/C(=O)Nc2ccccc21	-3	5	10	-10	32*	-6	·
COc1c(O)cc2c(c1O)C(=O)CC(c1ccccc1)O2 (configuration not stated)	·	·	·	-9	·	·	·
CNc1cncc(-c2ccccc2NC(C)=O)n1	5	32*	-8	·	2	-5	·
CCCCN1CC(O)=C(c2nc3ccccc3[nH]2)C1=N	2	22*	-3	1	3	·	·
CCN1CCCC1CNC(=O)c1cc2c(-c3cccc(OC)c3)nn(C)c2s1 (configuration not stated)	50*	-7	-2	32	1	·	-9%
O=C(Nc1ccc(C2=NCCN2)cc1)c1ccc(C(=O)Nc2ccc(C3=NCCN3)cc2)c(Cl)c1	?	4	·	37*	1	73*	-6%
O=C(COc1ccc2c(c1)oc(=O)c1ccccc12)NCCCN1CCOCC1	?	3	-1	14	5	18	i
O=S(=O)(NCCC1=CCCCC1)c1ccccc1Br	-7	8	140*	·	1	-7	·
Cc1noc(C)c1S(=O)(=O)Nc1ccc2c(c1)C(=O)N([C@@H](C)CO)C[C@H](C)[C@H](CN(C)S(=O)(=O)c1ccc(F)cc1)OCCCC[C@@H](C)O2	-1	·	-2[16.7 µM]	·	·	-38	·
CN(Cc1cnn(C)c1)C(=O)c1cc2ccccc2oc1=O	-10	52*	-4	-3	1	·	·
O=C1c2cccc3cccc(c23)C(=O)N1CCCn1ccnc1	51*	12	-3	·	5	33	-14%
CSc1nc(NCC(C)C)c2c3c(sc2n1)CN(C)CC3	21	-8	-8	17	-2	·	·
CCOC(=O)c1cnc2c(CC)cccc2c1NCCCN1CCOCC1	?	14	-10	52*	2	32	10%
